Cardio protect: modulators protecting cardiomyocytes from myocardial damage; H9c2 cardiomyocytes, H2O2 injury protection, ATPLite, 2 h; protection from H2O2 cell death, % at 20 µM; 0.63% of 360,000 active; AID 588492;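 active = compounds giving at least 50% protection of heart cells from peroxide-induced death in the single-dose screen, raw or plate-pattern-corrected value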;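 note: 0% = DMSO wells with peroxide and 100% = DMSO wells without peroxide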
CRFBP-R2 block: CRF-BP/CRF-R2 complex antagonism | HEK293 CRF-R2/CRF-BP, CRF-induced calcium fluorescence | inhibition, % at 11.8 µM | 0.59% of 350,000 active;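 active = inhibition of the ligand-induced calcium signal above about 50% at the single tested concentration, limit read from the data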
PfG6PD inh: PfG6PD (Plasmodium falciparum) enzyme inhibition; AID 504690; PfGluPho enzyme, NADPH resazurin-diaphorase fluorescence; inhibition, % at 20 µM; 0.78% of 350,000 active;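 active = inhibition reaching at least a set limit at 20 µM in the primary screen, cut at about 59% in these data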;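 note: 0% = DMSO wells with substrate and 100% = DMSO wells lacking glucose-6-phosphate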
CRFR2-BP ag: agonists of human CRF-binding protein/CRF-R2 receptor complex. HEK293 CRF-R2/CRF-BP, calcium dye fluorescence (FLIPR); percent of saturating CRF peptide response. 0.46% of 350,000 active. activation, % at 13.2 µM;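 active = activation of at least 50%, plus an integration ratio under a set limit after plate pattern correction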;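 note: plate controls were neutral control wells without compound for no effect and CRF at EC100 for full effect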
aDG glyco up: alpha-DG glycosylation activation | 0.22% of 360,000 active | activation, % at 10 µM | Pro5-aDG cells, alpha-DG glycosylation AlphaScreen (IIH6); 0% Pro5, 100% B10-LARGE cell signal;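 active = activation of at least 8% versus controls, or a plate z-score of at least 8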;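 note: Pro5 are CHO cells carrying HIG-tagged alpha-DG that lacks glycosylation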
FAS-TE inh: blocks the thioesterase domain of human fatty acid synthase | inhibition, % at 15 µM | 0.67% of 360,000 active | recombinant FAS-TE, OMFH fluorogenic substrate, fluorescence endpoint | P49327;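 active = compounds whose normalised, plate-corrected inhibition of enzyme fluorescence in the single-dose primary screen is 50% or more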;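 note: 0% = DMSO with enzyme and 100% = substrate without enzyme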
* = called active by the depositor; / = no result shown. An excerpt weighted towards active compounds, which were near 3.2% of everything screened.

SMILES	Cardio protect	CRFBP-R2 block	PfG6PD inh	CRFR2-BP ag	aDG glyco up	FAS-TE inh
O=C(Nc1ccccn1)C1CCN(S(=O)(=O)c2ccc3ccccc3c2)CC1	-3	59*	-11	0	0	16
COc1ccc(Nc2nnc(-c3ccc(O)cc3)c3ccccc23)cc1C(N)=O	57*	18	19	-1	0	-3
Cc1sc2nc(SCC(=O)NCc3ccco3)[nH]c(=O)c2c1C	60*	21	2	1	0	-3
CC1(NC(=O)CCc2nc3ccccc3c(=O)[nH]2)CCS(=O)(=O)C1 (stereo unspecified)	51*	-3	-9	0	0	-4
COc1cc2c(C#CCCO)c(-c3ccsc3)oc(=O)c2cc1OC	64*	3	13	-2	0	-5
COc1ccc(/C=C2/SC(=S)N(NS(=O)(=O)c3ccccc3)C2=O)cc1	-6	46	-1	0	0	7
Nc1nc2n(n1)C(c1cccs1)CC(c1ccc(F)cc1)N2 (stereo unspecified)	4	-10	-5	1	0	-10
O=C(/C=C/c1ccc(F)cc1)N1CC[C@@]2(O)CCCC[C@H]2C1	3	0	1	-1	0	-5
O=C(NCc1ccccc1)C1Cc2c(-c3ccc4c(c3)OCO4)ccnc2O1 (stereo unspecified)	-4	/	/	/	0	3
C=CCc1cccc2cc(C(=O)Nc3ccc(S(=O)(=O)Nc4nnc(CC)s4)cc3)c(=O)oc12	-10	61*	-16	-1	0	8
COc1ccc(N=C2C(=O)Nc3c(C)cccc32)cc1	5	94*	16	-1	0	-5
COc1ccc(S(=O)(=O)NC(=O)C2(C)CCN2C(=O)c2cccc(F)c2)cc1 (stereo unspecified)	0	/	/	/	0	-7
COCCN(C(=O)c1ccc2c(c1)S(=O)(=O)N=C1CCCCCN12)c1c(N)n(CC(C)C)c(=O)[nH]c1=O	-1	4	-10	1	0	-5
CC(C)(C)CC(C)(C)NC(=O)/C=C/C(=O)O	0	-16	-6	8	0	-2
O=C(CN1CCN(c2ccc(F)cc2)CC1)c1ccc(O)cc1O	-10	-10	-5	-1	0	-6
COc1ccc(N2C(=O)c3ccccc3NC(=O)C2C(=O)Nc2ccc3c(c2)OCCO3)cc1 (stereo unspecified)	/	/	/	/	0	/
O=C1N/C(=N/N=C/c2ccc(F)cc2)SC1c1ccccc1 (stereo unspecified)	-9	52*	-7	-1	0	4
Cc1nn(C)c(C)c1CN(C)S(=O)(=O)c1ccc2ccccc2c1	-21	2	1	1	6.5*	9
COc1ccc2c(C)cc3n[nH]c(=S)n3c2c1	10	8	54	-2	0	0
CCOC(=O)C1(CC2CCCCO2)CCN(Cc2nccn2-c2ccc(OC)cc2)CC1 (stereo unspecified)	1	52*	2	-3	0	-2
Cc1ccc(C)n1-c1ccc(N2CCOCC2)cc1	3	-10	25	-3	0	-7
COc1ccc(-c2nc(NC(=O)c3ccc(OCC(=O)N4CCOCC4)c(OC)c3)sc2C)cc1	62*	-5	1	-2	0	-1
Cc1cccc(C)c1OCC(=O)N1CC2(C)CC1CC(C)(C)C2 (stereo unspecified)	-12	7	10	-2	0	-2
Cc1ccc(S(=O)(=O)ON2C(=O)c3cccc4cccc(c34)C2=O)cc1	26	3	-3	-1	0	26
COc1cc(/C=C2\SC(=Nc3cccnc3)NC2=O)cc(OC)c1OC	5	-6	-25	-1	0	-5
SMILES	Cardio protect	CRFBP-R2 block	PfG6PD inh	CRFR2-BP ag	aDG glyco up	FAS-TE inh
COc1ccc(C)cc1NCc1cc(=O)oc2cc(-c3ccccc3)c(O)cc12	7	-6	4	1	0	-2
Oc1c(Cl)cc(Cl)c2cccnc12	-3	-15	1	-2	0	4
Cc1ccc(N2C(=O)C3C(C2=O)N2C(c4cccs4)C4C(=O)N(c5ccc(C)cc5)C(=O)C4N2C3c2cccs2)cc1 (stereo unspecified)	5	0	-2	0	0	84*
CCc1ccc(-c2cc3c(=O)n(CC(=O)NCCCN4CCC(Cc5ccccc5)CC4)nc(C)n3n2)cc1	-19	101*	-11	2	-1	33
CCN(CC)S(=O)(=O)c1ccc2c(c1)N(CC(=O)NCc1ccco1)C(=O)CO2	1	83*	-2	-1	0	-3
O=C(c1ccccc1)c1ccc(C(=O)N2CCCC(C(F)(F)F)C2)cc1 (stereo unspecified)	-4	-17	-4	-1	0	14
COc1ccc(C(C(=O)NC2CCCC2)N(Cc2ccccc2)C(=O)CNC(=O)c2ccco2)cc1 (stereo unspecified)	4	-29	-25	-2	0	-9
Cc1ccc(N/C(N)=N/c2nc(C)cc(C)n2)cc1	-7	-48	4	55*	1	-20
CN1C(=O)C2(OCC(C)([N+](=O)[O-])CO2)c2ccccc21 (stereo unspecified)	-5	23	-8	-4	0	-1
COc1ccc(CN2C(=O)C(CC(=O)NC3CCCC3)CC(C(=O)N3CCOCC3)=C2C)cc1 (stereo unspecified)	0	/	/	/	0	-3
CC(C)C[C@@H](CO)NC(=O)CC[C@H](NC(=O)OC(C)(C)C)C(=O)N(Cc1ccccc1)Cc1ccccc1	3	-6	6	0	0	5
O=C1c2ccccc2NC(c2ccc(-c3cccc([N+](=O)[O-])c3)o2)N1O (stereo unspecified)	56*	7	-13	1	0	-10
CCCC(=O)Nc1cc(C)c2c(=O)oc3ccccc3c2n1	104*	4	13	0	0	5
CC(C)NC(=O)NC(=O)CN1c2cccc3cccc(c23)S1(=O)=O	9	-1	-5	1	0	-1
Nc1c(C(=O)c2ccccc2)sc2nsc(SCCN3CCCC3)c12	-8	-80	9	102*	0	-12
COc1ccccc1C1CC(c2cccc(NS(C)(=O)=O)c2)=NN1S(=O)(=O)c1ccccc1 (stereo unspecified)	0	-4	-13	1	0	7
Nc1cc2[nH]c(=O)c3ccccc3c2cc1[N+](=O)[O-]	81*	3	45	-2	0	1
O=c1cc(Cc2ccc([N+](=O)[O-])cc2)[nH]c(=O)[nH]1	0	57*	4	1	0	-4
Cc1cc(Br)cc(C=Nc2ccc(N3CCOCC3)cc2)c1O	84*	6	17	0	0	10
OCCNc1nc(SCc2ccccc2)nc2sc3c(c12)CCC3	-11	-2	55	1	0	23
O=c1cc(-c2ccncc2)oc2c1ccc1ccccc12	66*	-5	7	-1	0	6
Cc1cc(C)cc(NC(=O)[C@H](NC(=O)[C@@H]2Cc3ccccc3CN2)c2ccccc2)c1	2	-25	-2	2	1	8

Bioassay records: PubChem, Sanford-Burnham Center for Chemical Genomics
